Assay [1] addresses Calcium and integrin-binding protein 1 (Homo sapiens) (UniProt Q99828). The experiment in a line: Primary qHTS for Identification of Calcium Integrin Binding Protein 1 (CIB1) Competitor (AID 1508620). Further: top concentration of the series differs between compounds. A digest of the protocol: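 Fluorescence polarization competition: GST-tagged CIB1 (1 uM final) preincubated with compound 15 min at room temperature, then FITC-labelled alphaIIb peptide (100 nM final) added. After 15 min at room temperature, polarization read at Ex 480/Em 540.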
On the technique in general: In qHTS, concentration-response curves come from the screen itself.

Assay [2] in a line: Primary qHTS for inhibitors of nuclear receptor binding SET domain protein 2 (NSD2) in an isogenic RCH-ACV NSD2 p.E1099K mutant (9B) (AID 1645876). Further: nearly all actives have a fitted effect of over 70% in size. Further: potency means the concentration at half of the fitted maximal effect.
The nature of assay [3]: Primary qHTS for inhibitors of nuclear receptor binding SET domain protein 2 (NSD2) in an RCH-ACV wild type WT cells (2C) (AID 1645877). Further: nearly all actives have a fitted effect of over 70% in size. Further: potency means the concentration at half of the fitted maximal effect.

Results filed as inconclusive are left out. Values without a mark were called inactive. The source made the active and inactive calls. The call rests on the fitted dose curve; in most records, active means well fitted curve in the direction sought with a large enough effect; inconclusive means small, poorly fitted or top-dose-only effect, or another doubt; inactive means no such curve, though single readings can be large; an effect the other way counts as inactive or inconclusive.
On the % scale 0 is the no-effect control and ±100 the full control effect.

Sequence of Calcium and integrin-binding protein 1 (Homo sapiens) (Q99828 whole entry, looked up): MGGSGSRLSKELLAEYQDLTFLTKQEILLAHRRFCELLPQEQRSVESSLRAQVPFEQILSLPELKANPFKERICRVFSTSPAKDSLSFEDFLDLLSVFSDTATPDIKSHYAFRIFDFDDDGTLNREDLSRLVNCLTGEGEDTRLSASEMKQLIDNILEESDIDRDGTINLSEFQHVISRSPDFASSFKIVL

Regarding `C=C1CC[C@H]2[C@@](C)(CCC(OC3OC(CO)C(O)C(O)C3O)[C@@]2(C)CO)C1C(=O)CC1=CCOC1=O` (some centres not stated), the Potency entry in assay [1], in assay [2] and in assay [3] was “inactive” in each case.

For `CC(=O)/C=C/C1(O)C(C)(C)CC(O)CC1(C)O` (configuration not stated), the Potency entry in assay [1], in assay [2] and in assay [3] was “inactive” each time.

With `CC1=C2CC(O)(C(C)(C)O)C(O[C@@H]3O[C@H](CO)[C@@H](O)[C@H](O)[C@H]3O)CC(C)C2CC1=O` (some centres not stated), the Potency entry in assay [1], in assay [2] and in assay [3] was “inactive” throughout.

Consider `C=C1CC[C@@H]2[C@@](C)(CO[C@@H]3O[C@H](CO)[C@@H](O)[C@H](O)[C@H]3O)[C@H](O)CC[C@@]2(C)[C@@H]1CC/C(C)=C/CO[C@@H]1O[C@H](CO)[C@@H](O)[C@H](O)[C@H]1O`, for which the Potency result in assay [1], in assay [2] and in assay [3] was “inactive” throughout.

For the compound `COc1cc(/C=C/C(=O)O[C@@H]2C[C@@](O)(C(=O)O)C[C@@H](O)[C@@H]2O)ccc1O`, the Potency entry in assay [1], in assay [2] and in assay [3] was “inactive” in each case.

As for `OCC(O)C(c1c[nH]c2ccccc12)c1c[nH]c2ccccc12` (configuration not stated), the Potency result in assay [1], in assay [2] and in assay [3] was “inactive” in each case.

With `CO[C@@H]1[C@]2(O)C(=O)N3/C=C\C(C)(C)c4[nH]c5ccccc5c4/C=C\3C(=O)N2[C@]23[C@H](CO)C(C)(C)N2c2ccccc2[C@]13O`, the Potency entry in assay [1], in assay [2] and in assay [3] was “inactive” each time.

`CC(C)CC(c1c(O)c(C=O)c(O)c(C=O)c1O)C1CCC(C)(O)C2CC(C(C)(C)O)CCC12C` (configuration not stated): the Potency entry in assay [1], in assay [2] and in assay [3] was “inactive” throughout.

Regarding `CC(=O)OCC1OC(O[C@H]2CC[C@]34C[C@]35CC(O)[C@]3(C)[C@@H]([C@H](C)CC/C=C(\C)C(=O)O)C(O)C[C@@]3(C)C5CC[C@H]4C2(C)C)C(O)C(O)C1OC1OCC(O)C(O)C1O` (some centres not stated), the Potency result in assay [1] is “inactive”. The activity change, negative = viability loss in assay [2] was -5.86% [at 9.23 µM]. Moreover, in assay [3], the activity change, negative = cell killing was -13.7% [at 9.23 µM].

With `C/C=C1\[C@H](O[C@@H]2O[C@H](CO)[C@@H](O)[C@H](O)[C@H]2O)OC=C(C(=O)O)[C@H]1CC(=O)OCCc1ccc(O)cc1`, the Potency entry in assay [1], in assay [2] and in assay [3] was “inactive” in each case.

Take `C=CC(C)(CC/C=C(\C)C(=O)OC)OC1OC(COC(=O)CC(C)(O)CC(=O)O)C(O)C(O)C1O` (configuration not stated): the Potency result in assay [1], in assay [2] and in assay [3] was “inactive” in each case.

For `O=C(O)C1(c2ccc(-c3ccc(Cl)c(Cl)c3)c(F)c2)CC1`, the Potency entry in assay [1], in assay [2] and in assay [3] was “inactive” in each case.

As for `COc1cc2c(cc1O)C(c1ccc(O)cc1)C(C)C(C)C2` (configuration not stated), the Potency result in assay [1] is “inactive”. Also, the Potency is 25.8 µM (active) in assay [2] and 18.3 µM (active) in assay [3].

Turning to `CC1OC(O[C@H]2CC[C@@]3(C)C(CC[C@]4(C)C3CC=C3C5CC(C)(C)CC[C@]5(C(=O)OC5OC(CO)C(OC6OCC(OC7OCC(O)C(O)C7O)C(O)C6O)C(O)C5O)CC[C@]34C)C2(C)C)C(O)C(O)C1OC1OC(CO)C(O)C(OC2OC(CO)C(O)C(O)C2O)C1O` (some centres not stated), in assay [1], the activity change, negative = inhibition was -8.26% [at 12.4 µM]. Besides, the activity change, negative = viability loss in assay [2] was -12.9% [at 9.23 µM]. In addition, the activity change, negative = cell killing in assay [3] was -19.1% [at 9.23 µM].

`C[C@@H]1O[C@@H](O[C@H]2[C@H](OC(=O)[C@]34CCC(C)(C)C[C@H]3C3=CCC5[C@@]6(C)CC[C@H](O[C@@H]7O[C@H](CO[C@@H]8OC[C@H](O)[C@H](O)[C@H]8O[C@@H]8OC[C@@H](O)[C@H](O)[C@H]8O)[C@@H](O)[C@H](O)[C@H]7O)C(C)(C)C6CC[C@@]5(C)[C@]3(C)C[C@H]4O)O[C@H](CO)[C@@H](O)[C@@H]2O)[C@H](O[C@@H]2O[C@H](CO)[C@@H](O)[C@H](O)[C@H]2O)[C@H](O)[C@H]1O[C@@H]1OC[C@@H](O)[C@H](O[C@@H]2OC[C@@H](O)[C@H](O)[C@H]2O)[C@H]1O` (some centres not stated): the activity change, negative = inhibition in assay [1] was 0.603% [at 12.4 µM]. Besides, the activity change, negative = viability loss in assay [2] is 4.39% [at 4.96 µM]. The activity change, negative = cell killing in assay [3] was 4.37% [at 4.96 µM].

Take `CC(=O)OCC1=CCC2C(C)(C)CCCC2(C)C12CCC(C)(CC(=O)O)O2` (configuration not stated): the Potency entry in assay [1], in assay [2] and in assay [3] was “inactive” in each case.

As to `COc1ccc([C@H]2OC[C@H]3[C@@H]2CO[C@@H]3c2ccc(O[C@@H]3O[C@H](CO)C(O)[C@H](O)[C@H]3O)c(OC)c2)cc1OC` (some centres not stated), the Potency result in assay [1], in assay [2] and in assay [3] was “inactive” each time.

`CC(O)C1CCC2C3CCC4CC(OC5OC(C(=O)O)C(O)C(O)C5O)CCC4(C)C3CCC12C` (configuration not stated): the Potency entry in assay [1], in assay [2] and in assay [3] was “inactive” throughout.

Turning to `OC[C@@]1(O)CO[C@@H](OC[C@H]2O[C@@H](OCc3ccccc3)[C@H](O)[C@@H](O)[C@@H]2O)[C@@H]1O`, the Potency entry in assay [1], in assay [2] and in assay [3] was “inactive” throughout.

With `CC(C)C[C@H](NC(=O)[C@@H]1O[C@H]1C(=O)O)C(=O)NCCCCN=C(N)N`, the Potency entry in assay [1], in assay [2] and in assay [3] was “inactive” each time.

For the compound `COC(=O)C1(C)CCCC2(C)c3ccc(C(C)C)cc3C(O)C(O)C12` (configuration not stated), the Potency result in assay [1], in assay [2] and in assay [3] was “inactive” each time.

In the case of `C=C(C)[C@@H]1CC[C@]2(C(=O)O)CC[C@]3(C)C(CCC4[C@]5(C)C(CC[C@]43C)C(C)(C)[C@@H](O)[C@@H]5C(=O)O)C12` (some centres not stated), the Potency entry in assay [1], in assay [2] and in assay [3] was “inactive” each time.

Take `Cc1ccc(-c2c(-c3nn(C)c4ncnc(N5CC[C@H](N6CCCCC6)C5)c34)cnn2C)cc1`: the Potency entry in assay [1], in assay [2] and in assay [3] was “inactive” throughout.

In the case of `CC1(C)CC[C@]2(C(=O)O)CC[C@]3(C)C(=CCC4[C@@]5(C)CC[C@H](O[C@@H]6O[C@H](C(=O)O)[C@@H](O)[C@H](O)[C@H]6O)C(C)(C)C5CC[C@]43C)C2C1` (some centres not stated), the Potency result in assay [1], in assay [2] and in assay [3] was “inactive” each time.
